Values joined by “and” are separate entries in the source; they are usually repeats but may differ in a detail not shown here. Equal values may be shown once. Out of some 5,600 compounds screened, about 150 (2.7%) showed an effect of 50% or more. For the sample, strong results were picked, then their nearest neighbours and some compounds at random.

Assay [1] has as its target T1, Protein deacetylase HDAC6 (Homo sapiens) (UniProt Q9UBN7).
T1 sequence (whole entry): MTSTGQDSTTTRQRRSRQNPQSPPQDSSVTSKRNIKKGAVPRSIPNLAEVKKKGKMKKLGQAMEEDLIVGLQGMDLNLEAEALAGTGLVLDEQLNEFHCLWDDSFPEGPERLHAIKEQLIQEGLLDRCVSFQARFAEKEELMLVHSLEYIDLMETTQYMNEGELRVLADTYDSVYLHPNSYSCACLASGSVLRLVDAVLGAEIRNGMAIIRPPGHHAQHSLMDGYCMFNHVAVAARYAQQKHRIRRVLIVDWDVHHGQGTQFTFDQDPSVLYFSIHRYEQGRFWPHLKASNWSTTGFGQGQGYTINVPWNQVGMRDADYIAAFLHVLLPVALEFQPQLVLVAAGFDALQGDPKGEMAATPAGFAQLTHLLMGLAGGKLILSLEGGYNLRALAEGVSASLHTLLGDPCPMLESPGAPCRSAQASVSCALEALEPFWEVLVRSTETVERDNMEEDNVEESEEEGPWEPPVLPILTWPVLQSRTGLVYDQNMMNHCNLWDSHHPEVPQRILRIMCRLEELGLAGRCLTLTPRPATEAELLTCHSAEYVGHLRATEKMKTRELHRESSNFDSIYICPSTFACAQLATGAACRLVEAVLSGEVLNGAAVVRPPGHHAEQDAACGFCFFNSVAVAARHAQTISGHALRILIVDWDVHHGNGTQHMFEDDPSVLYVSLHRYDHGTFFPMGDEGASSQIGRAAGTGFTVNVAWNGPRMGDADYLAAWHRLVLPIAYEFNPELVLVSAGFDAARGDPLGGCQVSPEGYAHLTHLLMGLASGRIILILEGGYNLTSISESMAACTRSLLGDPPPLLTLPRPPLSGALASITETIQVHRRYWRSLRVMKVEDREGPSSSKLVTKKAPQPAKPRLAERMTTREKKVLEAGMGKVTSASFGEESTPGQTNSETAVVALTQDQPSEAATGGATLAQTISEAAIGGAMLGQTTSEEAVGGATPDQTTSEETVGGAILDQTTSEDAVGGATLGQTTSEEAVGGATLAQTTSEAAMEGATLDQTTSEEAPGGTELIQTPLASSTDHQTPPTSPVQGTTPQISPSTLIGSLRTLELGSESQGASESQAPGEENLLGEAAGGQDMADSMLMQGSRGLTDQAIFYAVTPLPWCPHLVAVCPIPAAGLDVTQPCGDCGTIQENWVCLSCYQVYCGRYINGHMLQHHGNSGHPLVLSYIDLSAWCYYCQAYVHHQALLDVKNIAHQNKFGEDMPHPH
Particulars: at 10 µM.

The target in assay [2] is Protein deacetylase HDAC6 (Homo sapiens) (UniProt Q9UBN7). The following applies: at 10 µM. This is another data set of the same source.

Regarding `CC(C)(O)CC(=O)O`, the inhibition (as a rule, the change of the read-out against control, counted positive when it falls) in assay [1] turned out to be 1.27%.

Turning to `CC1(C)[C@@H]2C[C@H]1[C@@](C)(O)[C@@H](O)C2`, in assay [1], the inhibition amounted to -1.04%.

Consider `CCc1nc2c(C)nc(C)cc2n1-c1ccc(CCNC(=O)NS(=O)(=O)c2ccc(C)cc2)cc1`, for which the inhibition in assay [1] was determined as -2.18%.

For the compound `CCCCCCCCC(=O)NCc1ccc(O)c(OC)c1`, the inhibition in assay [1] was determined as 58.8%.

`CN[C@@H](CCCNC(=N)N)C(=O)O`: the inhibition in assay [1] was determined as -8.08%.

With `O=C(CCBr)N1CC[N+]2(CC1)CC[N+]1(CCN(C(=O)CCBr)CC1)CC2`, the inhibition in assay [1] is 0.06%.

PHENYLMERCURIC ACETATE, CHEMBL1333953: in assay [2], the inhibition worked out at 62%.

Regarding GADOTERIDOL, CHEMBL1200593, the inhibition in assay [2] is -0.37%.

Turning to Miriplatin, CHEMBL4303713, the inhibition in assay [2] is -1.16%.

For the compound `O=C(Nc1cnc(Cl)nc1)c1ccc(F)c(F)c1`, the inhibition in assay [1] was -4.2%.

Take `O=C(c1cc(S(=O)(=O)Nc2ccccc2F)c(F)cc1Cl)N1CCN2CCC[C@@H]2C1`: in assay [1], the inhibition was -3.32%.

As to `O=[Si]=O.O=[Si]=O.O=[Si]=O.O=[Si]=O.[O]=[Mg].[O]=[Mg].[O]=[Mg]`, the inhibition in assay [1] came out at 97.2%.

Regarding `COc1cc(N2CCOCC2)ccc1Nc1ncc(Cl)c(Nc2ccccc2NS(C)(=O)=O)n1`, the inhibition in assay [1] is -0.93%.

Turning to `COc1ccc([C@]2(O)CC[C@H](N3CC[C@@H](NC(=O)CNC(=O)c4cccc(C(F)(F)F)c4)C3)CC2)cn1`, the inhibition in assay [1] was determined as 0.65%.

Take `CO/N=C(/C(=O)N[C@@H]1C(=O)N2C(C(=O)O)=C(Cn3ccc(=N)n3CCO)CS[C@H]12)c1csc(N)n1`: the inhibition in assay [1] worked out at -0.61%.

Take `CN1C(=O)N(c2cc(Cl)cc(Cl)c2)C(=O)[C@@]1(C)Cc1ccc(Br)cc1`: the inhibition in assay [1] came to -0.75%.

Consider `CCC1OC(=O)CC(O)C(C)C(OC2OC(C)CC(N(C)C)C2O)C(CC=O)CC(C)C(=O)/C=C/C2(C)OC2C1C` (centres undefined), for which, in assay [1], the inhibition came out at 10.6%.

Turning to `O=C(Nc1ccc(Cl)cc1)Nc1ccc(Cl)c(Cl)c1`, the inhibition in assay [1] is -2.56%.

For the compound `CN(C)c1ccc(C(=O)NCCCCCCC(=O)NO)cc1`, in assay [1], the inhibition stood at 97.6%.

Consider `COCc1nnc(N2CC(Oc3ccc(F)cc3Cl)C2)n1-c1ccc(OC)nc1`, for which the inhibition in assay [1] was -0.3%.

Turning to `COc1cc(OCc2cccc(-c3ccccc3)c2C)cc(OC)c1CN1CCCC[C@H]1C(=O)O`, the inhibition in assay [1] came out at 51.3%.

With `O=C(OCCO)c1ccccc1O`, in assay [1], the inhibition came out at 0.47%.

In the case of `O=C(/C=C/c1ccccc1)NC(NC(=S)Nc1cccc2cccnc12)C(Cl)(Cl)Cl` (centres undefined), the inhibition in assay [1] is 3.55%.

For the compound `Cc1nc2cnc3ccc(C#Cc4cccnc4)cc3c2n1-c1ccc(C(C)(C)C#N)cc1`, the inhibition in assay [1] was found to be 3.93%.

Consider `O=C(NCc1cccc(O)c1)Nc1nc(-c2ccncc2)cs1`, for which, in assay [1], the inhibition was -5.89% and -0.86%.

For `NC(=O)c1ccc(F)c2c1C[C@@H](N(C1CCC1)C1CCC1)CO2`, in assay [1], the inhibition is -7.93%.

Turning to `CN1CCN(c2ccc3[nH]c(-c4ccc5[nH]c(-c6ccc(O)cc6)nc5c4)nc3c2)CC1`, the inhibition in assay [1] is 5.09%.

With `CCOC(=O)Nc1nc2ccccc2[nH]1`, the inhibition in assay [1] was 20.3%.

Regarding `COc1ccc(Nc2ccn(-c3ccccc3)n2)cc1`, in assay [1], the inhibition amounted to 66.8%.

Regarding `O=c1c2c[nH]c3ccccc3c-2nn1-c1ccc(Cl)cc1`, the inhibition in assay [1] was 37.8%.

Take `CC(=O)OCC1=C(C(=O)O)N2C(=O)[C@@H](NC(=O)CS/C(=N/C(C)C)NC(C)C)[C@H]2SC1`: in assay [1], the inhibition was -0.21%.

Turning to `COc1cccc(-n2nc(C(=O)O)cc2-c2ccc(C3CCCCC3)c(Cl)c2)c1`, in assay [1], the inhibition was 1.57%.

As to `CC(C)C1=C2[C@H]3CC[C@@H]4[C@@]5(C)CC[C@H](OC(=O)CC(C)(C)C(=O)O)C(C)(C)[C@@H]5CC[C@@]4(C)[C@]3(C)CC[C@@]2([C@@H](O)CN(CCN(C)C)Cc2ccc(Cl)cc2)CC1=O`, in assay [1], the inhibition is -0.39%.

For the compound `CCCSc1ccc2[nH]c(NC(=O)OC)nc2c1`, the inhibition in assay [1] amounted to 41.8%.

Take `Cc1[nH]c(/C=C2\C(=O)Nc3cc(-c4ccccc4)ccc32)c(C)c1CCC(=O)O`: the inhibition in assay [1] turned out to be 96.4%.

With `CC(=O)Oc1ccccc1C(=O)Nc1ncc([N+](=O)[O-])s1`, the inhibition in assay [1] turned out to be 98.3%.

With `CC(C)CCC[C@@H](C)[C@H]1CC[C@H]2[C@@H]3CCC4=CC(=NO)CC[C@]4(C)[C@H]3CC[C@]12C`, the inhibition in assay [1] worked out at 4.46%.

As to `Cn1c(COc2ccc(CC3SC(=O)NC3=O)cc2)nc2ccccc2c1=O` (centres undefined), the inhibition in assay [1] stood at 6.76%.

`O=C(/C=C/c1ccc2ccccc2n1)c1ccncc1`: the inhibition in assay [1] worked out at 77.3%.

`Cc1c(Cl)cccc1S(=O)(=O)Nc1nc(CC(=O)N2CCN(C)CC2)cs1`: the inhibition in assay [1] was 4.81%.

Consider `Cc1nc(NS(=O)(=O)c2ccc(N)cc2)oc1C`, for which, in assay [1], the inhibition was 32.6%.

Take `COc1cc(O)c(C(=O)c2ccccc2)cc1S(=O)(=O)O`: the inhibition in assay [1] amounted to 2.56%.

On to `O=c1c2ccccc2[se]n1-c1ccccc1`, for which, in assay [1], the inhibition is 52.4%.

With `CN1C[C@@H]2CN(c3ccc(-c4ccccc4)nn3)C[C@@H]2C1`, the inhibition in assay [1] was found to be 57.6%.

`CCOc1c(N2CCOCC2)cnn(C)c1=O`: the inhibition in assay [1] worked out at 2.39%.

With `O=C(CNC(=O)c1ccc(Cl)cc1)NO`, the inhibition in assay [1] is 1.88%.

In the case of `O=C(NN1C(=O)[C@@H]2[C@@H]3C=C[C@@H]([C@H]4C[C@@H]34)[C@@H]2C1=O)c1ccc(C(F)(F)F)cc1`, the inhibition in assay [1] was 3.03%.

As for `COc1ccc(-c2cnc3c(-c4cccc5ncccc45)cnn3c2)cc1`, in assay [1], the inhibition is -5.32% and -3.01%.

In the case of `Cc1cn2nc([C@@H]3CCCCN3C(=O)c3cc(Cl)ccc3NS(C)(=O)=O)cc2nc1N1CC[C@H](N)C1`, the inhibition in assay [1] is -2.52%.

For the origin of these results see ChEMBL document CHEMBL4808148, “HDAC6 screening dataset using tau-based substrate in an enzymatic assay yields selective inhibitors and activators” (2021).
